# Experiment: qHTS profiling of the MIPE4 collection as inhibitors of Plasmodium falciparum (DD2) proliferation (AID 743345)
# Conditions: P. falciparum Dd2 in erythrocytes, SYBR Green DNA, 72 h; at 28.5 µM (top of the series) unless noted
# Source text: Plasmodium falciparum is a virulent malarial parasite that kills 1-2 million people worldwide each year. Transmitted by mosquitoes, the sporozoite form of the parasite enters the blood stream to infect hepatocytes, where they become merozoites that infect red blood cells (erythrocytes). Within erythrocytes, merozoites begin a […] cycle of growth and division, after which the parasite is released to infect new red blood cells. Gametocytes, which form within erythrocytes as well, circulate in the bloodstream and are ingested by the mosquito, thereby completing the life cycle. To profile malarial isolates for differential chemical responses and to identify inhibitors of malarial growth, an assay that measures P. falciparum growth and replication within erythrocytes was employed. This assay uses a DNA binding fluorescent dye (SYBR Green) to detect parasite DNA following cell lysis. Because mature erythrocytes lack DNA, only Plasmodium-derived DNA is detected.
# The SYBR Green viability assay was adapted from a method described previously (Plouffe et al., 2008). For screening 3 ul culture medium was dispensed into 1536 well black clear bottom plates (Aurora Biotechnologies) using a Multidrop Combi (Thermo Fisher Scientific Inc.), 23 nL compounds in DMSO were added by a pin tool (Kalypsys), and 5 ul of erythrocytes infected with P. falciparum (0.3% parasitemia, 2.5% hematocrit final concentration) were added. The plates were incubated at 37 C in a humidified incubator in 5% CO2 for 72 h, and 2 ul lysis buffer (20 mM Tris HCl, 10 mM EDTA, 0.16% saponin, 1.6% triton X, 10X SYBR Green I supplied as 10,000X […] by Invitrogen) was added to each well. The plates were mixed for 25 sec with gentle shaking and incubated overnight at room temperature in the dark. The following morning, fluorescence intensity at 485(14) nm excitation and 535(25) nm emission wavelengths was measured on an EnVision (Perkin Elmer) plate reader. Plate reads were normalized relative to the control inhibitor (0.29 uM artemisinin) and vehicle (DMSO) wells present on each plate and then corrected by an algorithm using vehicle-only control plates at the beginning and end of the compound plate stack.
row,SMILES,"parasite growth remaining, % of DMSO control (lower = more inhibition) [%]"
1,Cc1c(C)n(Cc2ccc(-c3ccccc3C(=O)O)cc2)c2ccc(C(=O)N[C@@H](C)c3ccc([N+](=O)[O-])cc3)cc12,30.3
2,COC(=O)C1=C(C)NC(C)=C(C(=O)OCCN2CCN(C(c3ccccc3)c3ccccc3)CC2)C1c1cccc([N+](=O)[O-])c1 (stereo not given),45.6
3,CC(=O)Nc1sc2c(c1-c1nc3ccccc3s1)CNC2,15.4
4,c1cc(-c2cnn3cc(-c4ccc(OCCN5CCCCC5)cc4)cnc23)ccn1,6.66
5,COc1ccc(C=Cc2cc(OC)c(OC)c(OC)c2)cc1O,21.1
6,Cc1cnc(Nc2ccc(F)cc2Cl)nc1-c1c[nH]c(C(=O)N[C@H](CO)c2cccc(Cl)c2)c1,8.92
7,CC(=O)SC[C@@H](C)C(=O)N1CCC[C@H]1C(=O)N[C@@H](Cc1ccccc1)C(=O)O,102
8,Cc1cc(CN2CCN(c3c(Br)cnc4nc(-c5ccc(N6CCN(C)CC6)cc5)[nH]c34)CC2)no1,6.44
9,O=C(c1cncc(Br)c1)N1CCC(N2CCCC2)CC1,105
10,Cc1nc(N)ncc1-c1nc(N2CCOCC2)c2sc(C(C)(C)O)cc2n1,8.49
11,O=C(NC1CCNCC1)c1[nH]ncc1NC(=O)c1c(Cl)cccc1Cl,11.4
12,CC(C)C[C@H](NC(=O)CNC(=O)c1cc(Cl)ccc1Cl)B(O)O,7.7
13,CCNC(=O)Nc1ccc2ncc(Nc3ccc(C)cc3)nc2n1,71.6
14,Cc1ccc(C(=O)Nc2ccc(CN3CCN(C)CC3)c(C(F)(F)F)c2)cc1C#Cc1cnc2cccnn12,7.34
15,C=CCn1c(=O)c2cnc(Nc3ccc(N4CCN(C)CC4)cc3)nc2n1-c1cccc(C(C)(C)O)n1,13.2
16,CN1CCC(CNc2ccc3ncc(-c4cccc(OC(F)(F)F)c4)n3n2)CC1,6.44
17,C=CC(=O)Nc1cc2c(Nc3ccc(F)c(Cl)c3)ncnc2cc1OCCCN1CCOCC1,16
18,Nc1ccccc1NC(=O)c1ccc(CNc2nccc(-c3cccnc3)n2)cc1,7.08
19,CNC(=O)CN1CCC(Oc2cc3c(Nc4cccc(Cl)c4F)ncnc3cc2OC)CC1,41.4
20,COc1cc2c(NC3CCN(C(C)C)CC3)nc(C3CCCCC3)nc2cc1OCCCN1CCCC1,6.68

row,SMILES,"parasite growth remaining, % of DMSO control (lower = more inhibition) [%]"
1,COc1cc2c(Nc3ccc(NC(=O)c4ccccc4)cc3)ncnc2cc1OCCCN1CCOCC1,21.6
2,CC(C)c1ccc(Cn2ccc3c4c(N)nc(NC5CC5)nc4ccc32)cc1,6.19
3,CC(C)(C)OC(=O)Nc1ccc(-c2cc(C(=O)NCCCCCCC(=O)NO)no2)cc1,6.42
4,CCN1CCN(Cc2ccc(-c3cc4c(N[C@H](C)c5ccccc5)ncnc4[nH]3)cc2)CC1,8.31
5,O=C(C=Cc1cccnc1)NCCCCC1CCN(C(=O)c2ccccc2)CC1,93.7
6,CCCCCN(CCC12CC3CC(CC(C3)C1)C2)C(=O)NCCCc1ccncc1,11.7
7,Cc1cc(Nc2nc(N[C@@H](C)c3ccc(F)cc3)c(C#N)cc2F)n[nH]1,7.99
8,COc1cc(C(C)C)c2c(c1)S(=O)(=O)N(COc1cc(=O)n3cccc(OCCN4CCCCC4)c3n1)C2=O,95.7
9,C[C@]1(CO)CN(c2cc(C(=O)Nc3ccc4c(c3)-c3c(c(C(N)=O)nn3-c3ccc(F)cc3)CC4)c(Cl)cn2)C[C@@]1(C)CO,17.1
10,O=C(O)C1(Cc2cccc(Nc3nccs3)n2)CCC(Oc2cccc(Cl)c2F)CC1 (stereo not given),98.3
11,CCC(=C(c1ccccc1)c1ccc(OCCN(C)C)cc1)c1ccccc1,37.8
12,Cc1coc2c1C(=O)C(=O)c1c-2ccc2c1CCCC2(C)C,9.98
13,CCC[C@H](NC(=O)C(C#N)=Cc1cccc(Br)n1)c1ccccc1,6.9
14,CC1(C)O[C@@H]2C[C@@H]3[C@H]4C[C@@H](F)C5=CC(=O)C=C[C@]5(C)[C@@]4(F)[C@@H](O)C[C@]3(C)[C@]2(C(=O)CO)O1,97
15,Nc1nc(Nc2ccc(S(N)(=O)=O)cc2)nn1C(=O)c1c(F)cccc1F,11.8
16,C=C1C(=CC=C2CCC[C@]3(C)[C@@H]([C@H](C)C=C[C@H](C)C(C)C)CC[C@@H]23)C[C@@H](O)C[C@@H]1O,7.23
17,COC(=O)Nc1ccc(-c2nc(N3CCOCC3)c3cnn(C4CCN(Cc5cccnc5)CC4)c3n2)cc1,7.48
18,CC(C)c1cc(C(=O)N2Cc3ccc(CN4CCN(C)CC4)cc3C2)c(O)cc1O,7.69
19,O=c1[nH]nc(Sc2ncc([N+](=O)[O-])s2)n1-c1ccc2c(c1)OCCO2,64.7
20,CN(C)c1nc(Cc2ccc(NC(=O)c3ccc4ccccc4c3)cc2)nc(Cl)c1CC(=O)O,87.6
